Test results reported in PubChem BioAssay (EPA / NIEHS).
Activity calls are given as the source filed them. How the source made its calls: active means hit-call score of the fitted dose curve at least 0.9, where 1 is the maximum; inactive means score below 0.9.

Key:
[1] = APR_HepG2_CellCycleArrest_24hr: Apredica 24-hour HepG2 Assay for Cell Cycle Arrest (AID 2282905); conditions: imaging, actives raise or lower the signal;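 further: cell cycle arrest scored as ratio of 2N to 4N nuclear DNA content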
Method in brief: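 Readout: Hoechst 33342 nuclear DNA content by high-content fluorescent imaging, six images/well, 20x. Human HepG2 liver cells, 24 hr compound exposure, 0.39–200 uM, final DMSO 0.5% v/v. Gain or loss fitted relative to DMSO baseline.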

[2] = APR_HepG2_NuclearSize_24hr: Apredica 24-hour HepG2 Assay for Nuclear Size (AID 2282907); conditions: high-content imaging, actives raise or lower the signal
Method in brief: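 Read-out: nuclear diameter from Hoechst 33342 (2 ug/mL) imaging of fixed HepG2 cells, 20x, six fields/well. Compounds ran at 0.39–200 uM for 24 hr, 0.5% DMSO final. Gain or loss was fitted bidirectionally relative to the DMSO baseline.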

[3] = APR_HepG2_CellLoss_24hr: Apredica 24-hour HepG2 Assay for Cell Loss (AID 2282908); conditions: high-content imaging;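 on AC50: fit in both directions so a hit may be cell loss or gain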
Method in brief: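 Read-out: Hoechst 33342-stained nuclei counted by automated fluorescence imaging after formaldehyde fixation and Triton permeabilization. Ten concentrations, 0.39 to 200 uM, duplicate wells, 0.5% DMSO final. Gain or loss of signal fitted relative to DMSO baseline.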

[4] = APR_HepG2_MicrotubuleCSK_24hr: Apredica 24-hour HepG2 Assay for Microtubule CSK Stabilty (AID 2282909); conditions: HepG2 microtubule cytoskeleton imaging, actives raise or lower the signal
Method in brief: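 Read-out: alpha-tubulin immunofluorescence intensity by automated high-content imaging of fixed HepG2 cells after 24 h compound treatment. Ten concentrations, 0.39 to 200 uM, in duplicate; DMSO 0.5% v/v. Taxol positive control; DMSO-normalized bidirectional curve fitting.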

[5] = APR_HepG2_MitoticArrest_24hr: Apredica 24-hour HepG2 Assay for Mitotic Arrest (AID 2282910); conditions: high-content imaging, actives raise or lower the signal
Method in brief: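 HepG2, 24 hr dosing, 0.39–200 uM, 0.5% DMSO final. Formaldehyde-fixed, Triton-permeabilised, anti-phospho-histone H3 plus Hoechst. ArrayScan imaging at 20x; bidirectional fit vs DMSO baseline.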

[6] = APR_HepG2_MitoMembPot_24hr: Apredica 24-hour HepG2 Assay for Mitochondrial Membrane Potential (AID 2282911); conditions: imaging, actives raise or lower the signal
Method in brief: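 Mitochondrial membrane potential imaged via MitoTracker Red CMXRos (250 nM, 30 min pre-fixation) in fixed HepG2 cells with Hoechst nuclear identification. Ten concentrations 0.39–200 uM, 24 h treatment, 0.5% DMSO; CCCP as positive control.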

[7] = APR_HepG2_MitoMass_24hr: Apredica 24-hour HepG2 Assay for Mitochondrial Mass (AID 2282912); conditions: high-content imaging, actives raise or lower the signal
Method in brief: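 HepG2, 24 hr dosing, 10 concentrations 0.39–200 uM in duplicate, DMSO 0.5% final. MitoTracker Red CMXRos 250 nM, 30 min pre-fix; 3.7% formaldehyde fix. Imaging-based fluorescence intensity; gain/loss fit vs DMSO baseline.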

[8] = APR_HepG2_p53Act_24hr: Apredica 24-hour HepG2 Assay for p53 Activation (AID 2282913); conditions: high-content imaging, actives raise or lower the signal;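 further: p53 protein immunofluorescence averaged per cell in HepG2 with Hoechst nuclei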
Method in brief: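 Fluorescence imaging of formaldehyde-fixed HepG2 cells labelled for p53 and with Hoechst, 24 h after dosing (0.39–200 uM, duplicate wells, 0.5% v/v DMSO). Signal fitted in both directions relative to DMSO.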

[9] = APR_HepG2_CellCycleArrest_72hr: Apredica 72-hour HepG2 Assay for Cell Cycle Arrest (AID 2282914); conditions: high-content imaging, actives raise or lower the signal
Method in brief: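 Read-out: nuclear DNA content from Hoechst 33342 high-content imaging (20x, six fields/well) after 3.7% formaldehyde fixation, fitted bidirectionally against DMSO. Treatment was 72 h in HepG2, ten concentrations 0.39–200 uM, duplicate, 0.5% DMSO.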

[10] = APR_HepG2_CellLoss_72hr: Apredica 72-hour HepG2 Assay for Cell Loss (AID 2282915); conditions: high-content imaging
Method in brief: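 HepG2 cells exposed 72 h to compound at 0.39–200 uM (10 concentrations, duplicate) in 0.5% DMSO. Fixed with 3.7% formaldehyde and Hoechst 33342-stained. Imaged at 20x; nuclear count gives cell number, fitted bidirectionally versus DMSO.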

[11] = APR_HepG2_P-H2AX_72hr: Apredica 72-hour HepG2 Assay for H2AX Phosphorylation (AID 2282916); conditions: imaging, actives raise or lower the signal;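 further: phospho-histone H2A.x immunostain intensity per cell marking DNA damage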
Method in brief: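 Readout: phospho-H2A.x immunofluorescence (FITC secondary) plus Hoechst nuclear stain, high-content imaging at 20x, six fields/well. HepG2, 72 hr compound exposure, 0.39–200 uM, final DMSO 0.5% v/v. Gain or loss fitted relative to DMSO baseline.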

[12] = APR_HepG2_MitoMembPot_72hr: Apredica 72-hour HepG2 Assay for Mitochondrial Membrane Potential (AID 2282917); conditions: imaging, actives raise or lower the signal
Method in brief: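 HepG2 cells dosed 72 hr with compound at 0.39–200 uM in duplicate, 0.5% v/v DMSO final. Mitochondria stained with 250 nM MitoTracker Red CMXRos for 30 min before formaldehyde fixation, imaged by high-content fluorescence; bidirectional fit versus DMSO.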

[13] = APR_HepG2_MitoticArrest_72hr: Apredica 72-hour HepG2 Assay for Mitotic Arrest (AID 2282918); conditions: high-content imaging, actives raise or lower the signal
Method in brief: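 High-content imaging of fixed human HepG2 cells after 72 h compound exposure (0.39–200 uM, duplicates, 0.5% DMSO); mitotic arrest scored from phospho-histone H3 and nuclear Hoechst staining relative to DMSO.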

[14] = APR_HepG2_MicrotubuleCSK_72hr: Apredica 72-hour HepG2 Assay for Microtubule CSK Stabilty (AID 2282919); conditions: HepG2 microtubule cytoskeleton, high-content imaging, actives raise or lower the signal
Method in brief: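 HepG2, 72 hr cmpd exposure, 0.39–200 uM (10 pts, duplicate), 0.5% DMSO. 3.7% formaldehyde fix, 0.5% Triton perm, anti-alpha-tubulin/Cy5 plus Hoechst. HCS fluorescence intensity; bidirectional fit vs DMSO baseline; taxol as positive control.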

[15] = APR_HepG2_P-H2AX_24hr: Apredica 24-hour HepG2 Assay for H2AX Phosphorylation (AID 2282920); conditions: high-content imaging, actives raise or lower the signal
Method in brief: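 High-content imaging of phospho-histone H2A.x immunofluorescence, nuclei counterstained with Hoechst 33342, in fixed HepG2 cells. Compounds ran 0.39–200 uM in duplicate for 24 h, final DMSO 0.5%. Signal change fitted both directions against DMSO.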

[16] = APR_HepG2_StressKinase_72hr: Apredica 72-hour HepG2 Assay for Stress Kinase (AID 2282921); conditions: HepG2 stress kinase (phospho-c-Jun) imaging, actives raise or lower the signal
Method in brief: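 Phospho-c-Jun immunofluorescence measured by high-content imaging at 20x, six fields per well; bidirectional curve fitting against DMSO as baseline. Dosing: 0.39–200 uM, 72 h, 0.5% DMSO final.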

[17] = APR_HepG2_StressKinase_24hr: Apredica 24-hour HepG2 Assay for Stress Kinase (AID 2282922); conditions: HepG2 stress kinase (phospho-c-Jun) imaging, actives raise or lower the signal
Method in brief: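 Read-out: phospho-c-Jun immunofluorescence (Cy3 secondary) quantified by high-content imaging at 20x, nuclei defined by Hoechst 33342. Human HepG2 liver cells dosed 24 hr, 0.39–200 uM, DMSO 0.5% v/v; gain or loss of signal fitted relative to DMSO.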

[18] = APR_HepG2_MitoMass_72hr: Apredica 72-hour HepG2 Assay for Mitochondrial Mass (AID 2282924); conditions: high-content imaging, actives raise or lower the signal;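 further: MitoTracker Red CMXRos stain intensity per cell imaged as mitochondrial mass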
Method in brief: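 Read-out: MitoTracker Red fluorescence intensity from automated imaging (20x, six fields per well) in human HepG2 liver cells. Dosing ran 72 hr, 0.39–200 uM, 0.5% DMSO; bidirectional curve fitting versus DMSO baseline.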

[19] = APR_HepG2_NuclearSize_72hr: Apredica 72-hour HepG2 Assay for Nuclear Size (AID 2282925); conditions: high-content imaging, actives raise or lower the signal
Method in brief: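 Read-out: nuclear diameter from Hoechst 33342 images (ArrayScan, 20x, six fields/well), via cell-cycle image analysis. HepG2 were dosed 0.39–200 uM for 72 hr in 0.5% DMSO. Bidirectional fit relative to DMSO.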

[20] = APR_HepG2_p53Act_72hr: Apredica 72-hour HepG2 Assay for p53 Activation (AID 2282923); conditions: high-content imaging, actives raise or lower the signal;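 further: average cellular p53 protein immunofluorescence intensity in HepG2 cells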
Method in brief: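 Readout: p53 immunofluorescence quantified by automated high-content imaging at 20x, six fields per well, nuclei located via Hoechst. Dosing ran 72 hr over ten concentrations from 0.39 to 200 uM; bidirectional curve fitting against DMSO baseline.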

Measured: AC50

CN(C)CCCN(C)CCCN(C)C
not listed: [20]
inactive: all other assays above

O=C(O)CC(O)(CC(=O)O)C(=O)O
not listed: [20]
inactive: all other assays above

CC(C)(C)c1ccccc1
inactive: all assays above

c1ccc2occc2c1
active: [18] 100 µM
not listed: [20]
inactive: all other assays above

CN(C)C(=O)NC1(c2ccccc2)CCN(CCC[C@]2(c3ccc(Cl)c(Cl)c3)CCCN(C(=O)c3ccccc3)C2)CC1
inactive: [2] | [6] | [9] | [14] | [17] | [18] | [19]
active: [1] 24.7 µM | [3] 24.9 µM | [4] 8.32 µM | [5] 16.3 µM | [7] 15.4 µM | [8] 14.8 µM | [10] 16 µM | [11] 15.1 µM | [12] 25.4 µM | [13] 9.82 µM | [15] 22.5 µM | [16] 25 µM

CN(C)CCCN1c2ccccc2Sc2ccc(Cl)cc21
inactive: [1] | [4] | [6] | [14] | [18] | [19]
active: [2] 129 µM | [3] 35 µM | [5] 19.7 µM | [7] 31 µM | [8] 28.5 µM | [9] 102 µM | [10] 33.9 µM | [11] 81.2 µM | [12] 112 µM | [13] 26 µM | [15] 26 µM | [16] 107 µM | [17] 25.2 µM

COc1ccc(OC(F)(F)F)cc1CN[C@H]1CCCN[C@H]1c1ccccc1
active: [1] 29.2 µM | [2] 33.4 µM | [3] 45.8 µM | [5] 39.5 µM | [7] 66.7 µM | [8] 24.9 µM | [10] 27.5 µM | [12] 55.9 µM | [13] 17.7 µM | [15] 32.6 µM | [16] 28.8 µM | [18] 62.3 µM
inactive: [4] | [6] | [9] | [14] | [17] | [19]

CCc1nc(N)nc(N)c1-c1ccc(Cl)cc1
active: [9] 100 µM | [10] 80.2 µM | [13] 110 µM
not listed: [11] | [20]
inactive: all other assays above

CCOCCOCCO
not listed: [11]
inactive: all other assays above

CCc1cc(C2=C(C(=O)O)N(c3ccccc3C(F)(F)F)S(=O)(=O)c3ccccc32)cc2c1OCO2
active: [10] 95.5 µM
not listed: [20]
inactive: all other assays above

C=CCc1ccc(OC)c(OC)c1
not listed: [11] | [20]
inactive: all other assays above
